# Source: PubChem BioAssay AID1508601 (ICCB-Longwood Screening Facility, Harvard Medical School, 2020)
# Among all 5,700 compounds or so, about 85 (1%) were called active. No stated cut-off is given here; in the data, active means p53-positive nuclei above about 36% (passing the limit was not always enough); inactive means the rest. Shown is part of a subset that was picked to be rich in actives.
# Columns and labels:
# [1] = p53 stabilisation in HPV-positive human cells, imaging, p53-positive nuclei imaging, 24 h, 48 h (AID 1508601); conditions: 24/48 h
# [2] = molecular target: Cellular tumor antigen p53 (Homo sapiens) (UniProt P04637); assay: as above; conditions: 24/48 h, stronger effect = higher value
# Chain of Cellular tumor antigen p53 (Homo sapiens) (P04637 whole entry, looked up): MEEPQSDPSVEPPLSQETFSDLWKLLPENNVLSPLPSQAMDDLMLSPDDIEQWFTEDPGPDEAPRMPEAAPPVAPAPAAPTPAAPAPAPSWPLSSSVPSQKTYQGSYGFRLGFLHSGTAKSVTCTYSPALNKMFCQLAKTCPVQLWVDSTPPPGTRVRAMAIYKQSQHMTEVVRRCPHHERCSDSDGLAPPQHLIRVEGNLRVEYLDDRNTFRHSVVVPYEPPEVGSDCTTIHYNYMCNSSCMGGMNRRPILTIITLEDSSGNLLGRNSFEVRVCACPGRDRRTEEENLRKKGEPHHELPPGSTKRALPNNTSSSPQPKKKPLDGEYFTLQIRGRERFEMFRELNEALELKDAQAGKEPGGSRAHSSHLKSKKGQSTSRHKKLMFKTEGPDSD
compound,measurement,setting,value
CC=C(C)C(=O)NC(c1ccccc1)C(O)C(=O)OC1C[C@@]2(O)C(OC(=O)c3ccccc3)[C@@H]3[C@]4(OC(C)=O)COC4CC(O)[C@@]3(C)C(=O)C(OC(C)=O)C(=C1C)C2(C)C (some centres undefined),"nuclei count, normalised","[1]; measured here: cell number at 24 h, Library stock concentration: 3.33 mM",33.5%
same,"nuclei count, normalised","[1]; measured here: cell number at 48 h, Library stock concentration: 3.33 mM",28.1%
same,"p53-positive nuclei, normalised",[2]; Library stock concentration: 3.33 mM,1.63% (inactive)
same,"p53-positive nuclei, normalised","[2]; measured here: p53 positive nuclei at 24 h, Library stock concentration: 3.33 mM",-0.0935%
OC1CN2CCC(O)[C@H]2C(O)C1O (some centres undefined),"nuclei count, normalised","[1]; measured here: cell number at 24 h, Library stock concentration: 500 nM",98.9%
same,"nuclei count, normalised","[1]; measured here: cell number at 24 h, Library stock concentration: 1.5 uM",116%
same,"nuclei count, normalised","[1]; measured here: cell number at 24 h, Library stock concentration: 4.6 uM",110%
same,"nuclei count, normalised","[1]; measured here: cell number at 24 h, Library stock concentration: 13.7 uM",107%
same,"nuclei count, normalised","[1]; measured here: cell number at 24 h, Library stock concentration: 41 uM",109%
same,"nuclei count, normalised","[1]; measured here: cell number at 24 h, Library stock concentration: 123 uM",108%
same,"nuclei count, normalised","[1]; measured here: cell number at 24 h, Library stock concentration: 370 uM",107%
same,"nuclei count, normalised","[1]; measured here: cell number at 24 h, Library stock concentration: 1.111 mM",107%
same,"nuclei count, normalised","[1]; measured here: cell number at 24 h, Library stock concentration: 3.333 mM",105%
same,"nuclei count, normalised","[1]; measured here: cell number at 24 h, Library stock concentration: 10 mM",105%
same,"nuclei count, normalised","[1]; measured here: cell number at 48 h, Library stock concentration: 500 nM",102%
same,"nuclei count, normalised","[1]; measured here: cell number at 48 h, Library stock concentration: 1.5 uM",111%
same,"nuclei count, normalised","[1]; measured here: cell number at 48 h, Library stock concentration: 4.6 uM",108%
same,"nuclei count, normalised","[1]; measured here: cell number at 48 h, Library stock concentration: 13.7 uM",105%
same,"nuclei count, normalised","[1]; measured here: cell number at 48 h, Library stock concentration: 41 uM",110%
same,"nuclei count, normalised","[1]; measured here: cell number at 48 h, Library stock concentration: 123 uM",108%
same,"nuclei count, normalised","[1]; measured here: cell number at 48 h, Library stock concentration: 370 uM",106%
same,"nuclei count, normalised","[1]; measured here: cell number at 48 h, Library stock concentration: 1.111 mM",102%
same,"nuclei count, normalised","[1]; measured here: cell number at 48 h, Library stock concentration: 3.333 mM",106%
same,"nuclei count, normalised","[1]; measured here: cell number at 48 h, Library stock concentration: 10 mM",104%
same,"p53-positive nuclei, normalised",[2]; Library stock concentration: 500 nM,-0.0904% (inactive)
same,"p53-positive nuclei, normalised",[2]; Library stock concentration: 1.5 uM,0.192% (inactive)
same,"p53-positive nuclei, normalised",[2]; Library stock concentration: 4.6 uM,0.0933% (inactive)
same,"p53-positive nuclei, normalised",[2]; Library stock concentration: 13.7 uM,-0.133% (inactive)
same,"p53-positive nuclei, normalised",[2]; Library stock concentration: 41 uM,-0.107% (inactive)
same,"p53-positive nuclei, normalised",[2]; Library stock concentration: 123 uM,0.0873% (inactive)
same,"p53-positive nuclei, normalised",[2]; Library stock concentration: 370 uM,0.261% (inactive)
same,"p53-positive nuclei, normalised",[2]; Library stock concentration: 1.111 mM,-0.0118% (inactive)
same,"p53-positive nuclei, normalised",[2]; Library stock concentration: 3.333 mM,0.175% (inactive)
same,"p53-positive nuclei, normalised",[2]; Library stock concentration: 10 mM,-0.135% (inactive)
same,"p53-positive nuclei, normalised","[2]; measured here: p53 positive nuclei at 24 h, Library stock concentration: 500 nM",-0.068%
same,"p53-positive nuclei, normalised","[2]; measured here: p53 positive nuclei at 24 h, Library stock concentration: 1.5 uM",0.213%
same,"p53-positive nuclei, normalised","[2]; measured here: p53 positive nuclei at 24 h, Library stock concentration: 4.6 uM",-0.135%
same,"p53-positive nuclei, normalised","[2]; measured here: p53 positive nuclei at 24 h, Library stock concentration: 13.7 uM",-0.189%
same,"p53-positive nuclei, normalised","[2]; measured here: p53 positive nuclei at 24 h, Library stock concentration: 41 uM",0.0835%
same,"p53-positive nuclei, normalised","[2]; measured here: p53 positive nuclei at 24 h, Library stock concentration: 123 uM",0.197%
same,"p53-positive nuclei, normalised","[2]; measured here: p53 positive nuclei at 24 h, Library stock concentration: 370 uM",0.0352%
same,"p53-positive nuclei, normalised","[2]; measured here: p53 positive nuclei at 24 h, Library stock concentration: 1.111 mM",-0.189%
same,"p53-positive nuclei, normalised","[2]; measured here: p53 positive nuclei at 24 h, Library stock concentration: 3.333 mM",-0.0741%
same,"p53-positive nuclei, normalised","[2]; measured here: p53 positive nuclei at 24 h, Library stock concentration: 10 mM",0.108%
